The record followed here is PubChem BioAssay (NCI).

Structures are written as SMILES. “And” between values parts separate entries of the source, which are not always exact repeats. Equal values may be shown once. Compounds without any hit were thinned out: in the full panel of roughly 83,000, 20% have a hit.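 Compound tested at a single concentration for 48 hours in 96-well plates; a percent growth value below 10 was scored as active.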 The source made the active and inactive calls.

This experiment relates to A549/ATCC NSCLC. The experiment is described as follows: NCI-60 one-dose screen, 48 h (100 = growth as untreated, 0 = no growth, -100 = all killed). The following applies: 10 µM unless noted. Here is the method:
Growth inhibition of the A549/ATCC human Non-Small Cell Lung tumor cell line is measured as a screen for anti-cancer activity. Cells are grown in 96 well plates and exposed to the test compound for 48 hours. Compounds are tested at a single concentration, which is 10^-5 M for most compounds. The reported endpoint is percent growth (GI% or GIPRCNT), where numbers from 0 - 100% represent growth inhibition, and numbers from -100% - 0 represent cell death. For example, a value of 40 represents 60% growth inhibition. A value of 0 means no net growth occurred over the course of the experiment. A value of -40 indicates 40% of cells at the beginning of the experiment died by the end of the experiment. A value of -100 means all cells are dead at the end of the experiment.
NCI-60 Human Tumor Cell Lines Screen was performed using the standard one-dose NCI protocol, which is described in more detail at https://dtp.cancer.gov/discovery_development/nci-60/default.htm.
Compounds with GIPRCNT values below 10 were considered active. Activity score was based on GIPRCNT using the following formula: […]
Score is 0 for GIPRCNT values of 100 or above, 50 for GIPRCNT values of 0, and 100 for GIPRCNT values of -100.
Consider `Clc1ccc(Nc2nc(Nc3ccc(Cl)cc3)nc(Nc3ccc(-c4cc(-c5cccc(Cl)c5)on4)cc3)n2)cc1`, for which the growth was 91.3% (inactive). Then `O=C(NNc1ccccc1)C1CCCN1` (stereo not given), with 75.9% (inactive); and `CCNC(=O)Oc1ccc(/C(=C(/C)Cc2ccc(OC)cc2)c2ccc(OCCN(CC)CC)cc2)cc1`, with 51.7% (inactive); and `Cn1cc(C2=C(c3cccc4ccccc34)C(=O)NC2=O)c2cc(Br)ccc21`, with 91.3% (inactive). As to `S=c1nc(CS)[nH]c2ccccc12`, the growth is 96.6% (inactive). Then `Cc1[nH]c(C(=O)Nc2nc3ccc(NC(=O)CCN)cc3s2)c(Cl)c1Cl`, with 95.8% (inactive). The figure for `Nn1c(-c2ccc(Cl)cc2)nc2c(-c3ccc(Cl)cc3)nc3ccc(Cl)cc3c2c1=O` is -61.2% (active). Regarding `O=C1/C(=C/c2ccccc2[N+](=O)[O-])Cc2ccccc21`, the growth is 41.4% (inactive) and -6.77% (active). The figure for `O=C1C=C(Nc2ccccc2)c2ncccc2C1=O` is -49% (active). Consider `CC[C@]12CN3CCc4c([nH]c5ccccc45)[C@@](C(=O)OC)(c4cc5c(cc4OC)N(C)[C@H]4[C@@](O)(C(=O)OC)[C@H](OC(C)=O)[C@]6(CC)C=CCN7CC[C@]54[C@@H]76)CC(C3)[C@H]1O2` (stereo not given in full), for which the growth was 20.9% (inactive). Turning to `COc1ccc(/C=C2/C(=O)N=C3N2NC(c2ccccc2)=CN3c2ccccc2)cc1`, the growth is 104% (inactive).

With `CN(C)CCN1C(=O)c2c(c3c4ccccc4n4c3c3c2c2ccccc2n3C2CC(O)C(O)C4(C)O2)C1=O` (stereo not given), the growth is 5.47% (active). Then `CCOc1ccccc1NC(=O)c1cc2ccccc2cc1O`, with 36.8% (inactive). The figure for `C/C=C(/C)C(=O)O[C@@H]1CC(C)(C)CC2C34OC(=O)[C@@]21CC[C@@]3(C)[C@]1(C)CCC2C(C)(C)C(=O)CC[C@]2(C)C1C[C@@H]4Cl` (stereo not given in full) is 91% (inactive).

Turning to `COc1ccc(-c2cc(-c3cccc(Cl)c3)c(C#N)c(=O)[nH]2)c(OC)c1`, the growth was 96.4% (inactive). Take `CCOC(=O)c1cc2c(n1Cc1cc(OC)cc(OC)c1Br)-c1nc(NC(C)=O)sc1CCC2`: the growth is 42.8% (inactive). Turning to `COc1cc(/C=C2\CCC/C(=C\c3cc(CN4CCCC4)c(O)c(OC)c3)C2=O)cc(CN2CCCC2)c1O`, the growth was 43.7% (inactive). Then `O=C1/C(=C/c2ccc(-c3cccc(C(F)(F)F)c3)o2)SC(=S)N1CCc1ccc(O)cc1`, with 75% (inactive); and `CCCCC1COc2cccc3c2N1C=C/C3=C\C(=O)N(C)c1cccc(Cl)c1` (stereo not given), with 99.5% (inactive). Then `Brc1ccc(/C=C(/C2=NCCN2)n2ccc3ccccc32)cc1`, with 77.9% (inactive); and `COC(=O)/C=C1/SC(=Nc2ccc([N+](=O)[O-])cc2)N(CCc2c[nH]c3ccccc23)C1=O`, with 90.8% (inactive).

As for `N#CC1=C(N)Oc2c(sc3c(Br)cccc23)C1c1ccccn1` (stereo not given), the growth was 40.1% (inactive). The figure for `CCN(CC)CCCN1C(=O)c2c(c(C)c3c(oc4cc(OC)ccc43)c2C)C1=O` is 92.5% (inactive); for `C#CCn1cnc2cnc(Nc3cccc(NC(=O)CCl)c3)nc21` it is -51.3% [6.25 µM] (active); for `Cc1nc2sc(C(=O)Nc3cccc4ncccc34)c(N)c2cc1C(C)O` (stereo not given) it is 81.3% (inactive). Then `CCOC(=O)c1ccc(Nc2ncnc3c2cnn3-c2cccc(F)c2)cc1`, with 102% (inactive); and `Cc1ccc2nc3ccccc3c(NCc3ccc(Cl)cc3)c2c1`, with 40.8% (inactive). The figure for `O=C(CCN1CCOCC1)Nc1cccc(-n2cc(-c3ccncc3)c(-c3ccc(Cl)c(O)c3)n2)c1` is 35.8% (inactive).

`O=C(/C=C\c1ccc(Cl)c(Cl)c1)c1ccccc1`: the growth is 86.7% (inactive) and 93.1% (inactive). In the case of `CCn1cc(C(=O)NN=C2CCCC2)c(=O)c2ccc(C)nc21`, the growth was 90.3% (inactive). Consider `COc1ccc(C(=O)c2ccc(OC)c(OC)c2OC)cc1`, for which the growth was 47% (inactive) and 41.3% (inactive). Then `CC(=O)OC[C@]12CCC(C)(C)C=C1[C@H]1CC[C@@H]3[C@@]4(C)CCCNC(C)(C)[C@@H]4CC[C@@]3(C)[C@]1(C)CC2`, with 83% (inactive).

For `CN1CCCc2cc(/C=C3\SC(=S)N(C(Cc4ccc(O)cc4)C(=O)O)C3=O)ccc21` (stereo not given), the growth was 105% (inactive). Consider `O/N=C(/c1ccccc1)c1ccc2c3c(cccc13)CC2`, for which the growth was 73.8% (inactive) and 94.4% (inactive). The figure for `C=CCN1C=CC(=O)[C@H](O[Si](C)(C)C(C)(C)C)[C@@H]1/C=C/c1ccccc1` is -40.4% [100 µM] (active); for `Cc1nnc(NS(=O)(=O)c2ccc(N=Nc3ccc(N)nc3N)cc2)s1` it is 97.1% (inactive) and 112% (inactive); for `COc1ccc2c(O)c(/C=C3\N=Nc4nc(C)ccc43)oc2c1CC1CCNCC1` it is 68.2% (inactive). Then `O=C(c1ccc(Nc2nccc(NCCCNc3ccnc4cc(Cl)ccc34)n2)cc1)N1CCCCC1`, with 19.1% (inactive). The figure for `Cn1cc2c(=O)nc3c(-c4nc5ccccc5[nH]4)n[nH]n3c2n1` is 79.2% (inactive). As to `Cc1ccc2[nH]c(=S)[nH]c(=O)c2c1`, the growth was 98.9% (inactive).
